The whole screen tested about 24,000 compounds, of which about 40 (0.2%) were called active. For the sample, actives were picked, then their nearest neighbours and some compounds at random. Values without a mark were called inactive.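 How the source made its calls: active means inhibition of disassembly above about 33% (limit read from the data); inconclusive means likely self-fluorescent, control bead median signal at least 40; inactive means the rest.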
Each compound was assayed on 26S proteasome (yeast, GFP-tagged, ATP-dependent disassembly) (assay: inhibitors of ATP-driven 26S proteasome dissociation, primary screen, biochemical, bead-based flow cytometry, GFP-tagged proteasome (AID 751;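 further: plate controls were ATP control with full disassembly for no effect and ATP-gamma-S intact proteasomes for full effect; higher percent means more bead fluorescence retained so stronger block of disassembly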)). Conditions: anti-FLAG beads, hits give high values, concentration not given here.

Question: For `O=C(NCC(c1cccnc1)N1CCN(c2ccccc2)CC1)Oc1ccccc1` (stereo not given), which inhibition of disassembly is on record?
Answer: 44.6% (active)

Question: How did the inhibition of disassembly turn out when `Cc1cccc(-n2c(C)nc3cc(C(=O)N4CCC5(CC4)OCCO5)ccc32)c1` was run?
Answer: 1.69%

Question: How did the inhibition of disassembly turn out when `COc1ccccc1N1CCN(C(CNC(=O)Oc2ccccc2)c2cccnc2)CC1` (stereo not given) was run?
Answer: 19.4%

Question: How did the inhibition of disassembly turn out when `CC(C)c1ccc(O)c(CN2CCN(c3ccccc3)CC2)c1` was run?
Answer: 0.72%

Question: With `CCOC(=O)C1=C(C)OC(N)=C(C(=O)OC)C12C(=O)Nc1ccc(Br)cc12` (stereo not given) as the compound, how does the inhibition of disassembly read?
Answer: -0.24%

Reference: PubChem BioAssay AID751 (NMMLSC, 2007)
